Consider 7 compounds from PubChem BioAssay (NCI).

Test systems include NCI-H23 lung; NCI-H226 lung; NCI-H322M lung; HOP-62 NSCLC; NCI-H460 lung; HOP-92 NSCLC; NCI-H522 lung; A549/ATCC NSCLC; 786-0 renal; COLO 205 colon; DU-145 prostate; K-562 leukemia; MALME-3M melanoma; MDA-MB-231 breast; RXF 393 renal; SF-268 CNS; SF-295 CNS; SF-539 CNS; UACC-257 melanoma; M14 melanoma.
Common to all, as to assay: NCI-60 one-dose screen, 48 h (100 = growth as untreated, 0 = no growth, -100 = all killed)
Holding throughout (conditions): 10 µM unless noted

Molecules are shown by their SMILES. This is part of a sample that, as a whole, favours compounds with a hit. Of some 83,000 tested, about 20% had one in any assay.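 Each cell line was grown in a 96-well plate and treated with one concentration of compound for 48 hours. Values below 10 were considered active.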 Unmarked numbers belong to inactive results. Active and inactive are the calls of the source.

Take `CCOC(=O)c1noc2c1CCc1c-2cn(Cc2ccc(OC)cc2)c1-c1cc(OC)c(OC)c(OC)c1`: the growth in the assay with NCI-H23 lung is 42.9%; in the assay on NCI-H226 lung it was 40.8%; in the assay with NCI-H322M lung, 52.2%; in the assay on HOP-62 NSCLC, 22.8%; in the assay on NCI-H460 lung, 8.9% (active); with HOP-92 NSCLC it was 63.4%. Besides, the growth with NCI-H522 lung was 3.83% (active); with A549/ATCC NSCLC, 43.5%; with 786-0 renal, 34.7%; with COLO 205 colon, 1.98% (active); in the assay with DU-145 prostate, 24.5%; in the assay with K-562 leukemia it was 7.62% (active). The growth in the assay on MALME-3M melanoma was 76.9%; with MDA-MB-231 breast it was -1.46% (active); in the assay with RXF 393 renal it was 11.7%; with SF-268 CNS, 41.5%; in the assay on SF-295 CNS, 21.2%; with SF-539 CNS it was -10.4% (active). For the same compound, the growth was 54.3% in the assay with UACC-257 melanoma and 3.01% (active) with M14 melanoma.

For `COc1ccc(-c2ccc(NC(=O)Nc3cccc(C(F)(F)F)c3)c(C)n2)cc1`, the growth with NCI-H23 lung was 47.6%; in the assay on NCI-H226 lung, 58.1%; with NCI-H322M lung, 64.4%; with HOP-62 NSCLC, 68%; in the assay with NCI-H460 lung, 48.7%; in the assay on HOP-92 NSCLC it was 68.8%. In addition, the growth in the assay on NCI-H522 lung was 28.5%; in the assay with A549/ATCC NSCLC it was 42.5%; with 786-0 renal, 77.3%; in the assay on COLO 205 colon, 84.5%; with DU-145 prostate, 68.8%; in the assay on K-562 leukemia, 32.5%. The growth in the assay with MALME-3M melanoma is 90.6%; in the assay on MDA-MB-231 breast it was 68.6%; in the assay on RXF 393 renal, 85.9%; with SF-268 CNS, 74.5%; in the assay with SF-295 CNS, 47.6%; in the assay on SF-539 CNS, 80.8%. In addition, the values for the growth with UACC-257 melanoma and in the assay with M14 melanoma were 61.4% and 37.2%, respectively.

Consider `COc1cc(-c2nc(N)n(CC(=O)Nc3ccc(/C(C)=N\O)cc3)n2)cc(OC)c1OC`, for which the growth was 95.8% in the assay on NCI-H23 lung; 94.8% in the assay with NCI-H226 lung; 94.2% in the assay with NCI-H322M lung; 94.5% in the assay on HOP-62 NSCLC; 106% in the assay with NCI-H460 lung; 88.2% in the assay on HOP-92 NSCLC. Further, the growth was 60.8% in the assay on NCI-H522 lung; 74.2% in the assay with A549/ATCC NSCLC; 104% with 786-0 renal; 104% with COLO 205 colon; 108% in the assay with DU-145 prostate; 96.1% in the assay on K-562 leukemia. Further, the growth in the assay on MALME-3M melanoma is 96.7%; with MDA-MB-231 breast, 103%; in the assay with RXF 393 renal, 105%; in the assay with SF-268 CNS, 93.5%; in the assay on SF-295 CNS it was 101%; with SF-539 CNS it was 97.1%. The growth is 63.7% with UACC-257 melanoma and 101% in the assay on M14 melanoma.

On to `Nc1ncnc2c1c(-c1ccc(Oc3ccccc3)cc1)nn2C[C@H]1SSC[C@H]1O`, for which the growth in the assay on NCI-H23 lung was 19.3%; in the assay on NCI-H226 lung, -2.25% (active); with NCI-H322M lung, 13.4%; in the assay on HOP-62 NSCLC it was 20.1%; in the assay with NCI-H460 lung it was -43.6% (active); with HOP-92 NSCLC, -4.52% (active). For the same compound, the growth in the assay on NCI-H522 lung is -31.1% (active); in the assay with A549/ATCC NSCLC, -35.8% (active); with 786-0 renal, 12.9%; in the assay with COLO 205 colon, -83.3% (active); in the assay with DU-145 prostate, -22.6% (active); with K-562 leukemia, -16.9% (active). The growth in the assay with MALME-3M melanoma is 13.9%; with MDA-MB-231 breast, 9.82% (active); in the assay on RXF 393 renal, -4.66% (active); with SF-268 CNS it was 20.1%; with SF-295 CNS, 20.7%; with SF-539 CNS, 10%. Further, the growth in the assay on UACC-257 melanoma is 1.69% (active); with M14 melanoma, -66.7% (active).

For the compound `Oc1ccccc1/C=N/c1ccccn1`, the growth with NCI-H23 lung was 220%; in the assay on NCI-H226 lung, 107%; in the assay with NCI-H322M lung it was 132%; in the assay on HOP-62 NSCLC, 112%; with NCI-H460 lung, 112%; in the assay with HOP-92 NSCLC, 76.9%. Moreover, the growth in the assay with NCI-H522 lung was 92%; in the assay on A549/ATCC NSCLC, 104%; with 786-0 renal it was 158%; in the assay on COLO 205 colon it was 85.7%; in the assay with DU-145 prostate, 129%; with K-562 leukemia it was 109%. Also, the growth with MALME-3M melanoma was 115%; in the assay with MDA-MB-231 breast, 106%; with RXF 393 renal it was 107%; in the assay on SF-268 CNS it was 110%; with SF-295 CNS it was 121%; with SF-539 CNS, 100%. The growth with UACC-257 melanoma was 91.4%; in the assay with M14 melanoma, 100%.

With `CCCCCCCC(=O)SCC/C=C/[C@@H]1CC(=O)NCc2nc(cs2)C2=N[C@@](C)(CS2)C(=O)N[C@@H](C(C)C)C(=O)N1`, the growth was 16.5% with NCI-H23 lung; 3.64% (active) with NCI-H226 lung; 1.39% (active) in the assay with NCI-H322M lung; 12.1% with HOP-62 NSCLC; 9.84% (active) with NCI-H460 lung; -10.5% (active) in the assay on HOP-92 NSCLC. For the same compound, the growth was -27.4% (active) in the assay on NCI-H522 lung; 0.822% (active) in the assay on A549/ATCC NSCLC; 17.2% with 786-0 renal; -71.8% (active) in the assay on COLO 205 colon; 10.9% in the assay with DU-145 prostate; 6.8% (active) in the assay with K-562 leukemia. For the same compound, the growth was 10.8% in the assay on MALME-3M melanoma; 11.4% in the assay on MDA-MB-231 breast; -52.8% (active) with RXF 393 renal; 18% with SF-268 CNS; 2.96% (active) with SF-295 CNS; 25% in the assay on SF-539 CNS. The growth is -19.6% (active) with UACC-257 melanoma and 15.5% in the assay with M14 melanoma.

As to `O=C(Nc1cccc([N+](=O)[O-])c1)c1ccc2ccccc2c1O`, the growth in the assay with NCI-H23 lung is 41.6%; in the assay with NCI-H226 lung it was 76.9%; with NCI-H322M lung, 105%; with HOP-62 NSCLC, 53%; in the assay with NCI-H460 lung, 50.2%; in the assay on HOP-92 NSCLC, 6.8% (active). The growth with NCI-H522 lung was -8.09% (active); in the assay on A549/ATCC NSCLC, 68.1%; with 786-0 renal it was 40.4%; with COLO 205 colon, 110%; in the assay on DU-145 prostate, 79.3%; in the assay with K-562 leukemia it was 45.6%. The growth is 20.5% in the assay with MALME-3M melanoma; 82.2% in the assay with MDA-MB-231 breast; 37.5% with RXF 393 renal; 71.7% with SF-268 CNS; 57.1% in the assay on SF-295 CNS; 55.2% in the assay on SF-539 CNS. Further, the results for the growth in the assay on UACC-257 melanoma and in the assay with M14 melanoma were 14.5% and 49.8%, respectively.
